Source: PubChem BioAssay
This is a sample that favours compounds with a hit; in the whole collection about 2.4% have one here.
D2 PAM-1: D2 dopamine receptor (human) potentiation | potentiation, % at 10 µM | P14416 | HEK293 T-REx D2, calcium flux, EC20 dopamine potentiation | actives 0.34% (n = 340,000);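 active = potentiation over 3 SD above the plate norm, cut at about 30% in these data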
Target sequence (P14416 whole entry, looked up): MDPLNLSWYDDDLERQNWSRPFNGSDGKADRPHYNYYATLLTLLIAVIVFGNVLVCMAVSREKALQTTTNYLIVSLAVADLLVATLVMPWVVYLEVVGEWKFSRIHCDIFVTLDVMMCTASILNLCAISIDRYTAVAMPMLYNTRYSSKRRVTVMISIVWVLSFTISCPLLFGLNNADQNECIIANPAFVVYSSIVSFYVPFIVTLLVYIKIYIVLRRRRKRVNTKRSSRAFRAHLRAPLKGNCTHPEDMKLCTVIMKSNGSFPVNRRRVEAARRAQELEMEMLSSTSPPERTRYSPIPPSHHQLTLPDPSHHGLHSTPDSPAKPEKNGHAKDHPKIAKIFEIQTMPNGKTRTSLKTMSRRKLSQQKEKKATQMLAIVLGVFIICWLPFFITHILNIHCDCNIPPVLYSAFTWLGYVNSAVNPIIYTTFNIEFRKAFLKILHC
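Using a no-wash calcium dye in inducible, force-coupled HEK293 Trex cells expressing D2, we tracked fluorescence each second for 180 s after compound, then for 180 s after EC20 dopamine to detect augmented signalling.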
D2 antag: antagonizes the human D2 dopamine receptor | actives 2% (n = 340,000) | inhibition, % at 10 µM | HEK293 TREx D2 cells, calcium flux, dopamine EC80 | P14416 | AID 485344; in the data active = inhibition above about 30%; inactive = below that, where a call was filed
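Cells plated overnight at 30 C with tetracycline; no-wash calcium dye, 30–90 min RT; 10 s baseline; compound pinned; 180 s read; EC80 dopamine added; another 180 s read.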
D2 PAM-2: human D2 receptor positive allosteric modulation; P14416; DiscoveRx D2 beta-arrestin cells, luminescence, 90 min; 100% = 57 uM dopamine signal; potentiation, % (test concentration not listed); actives 0.23% (n = 360,000); AID 624464; in the data active = potentiation above about 50%; inconclusive = mostly about 30% to 49%
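D2 cells co-treated with compound plus 50 nM dopamine (EC20) for 90 min at 37 deg C to detect potentiation. Beta-arrestin recruitment was read as enzyme-fragment luminescence after 1 h at ambient temperature. Full response was set by 57 uM dopamine.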
D2 ag-1: human D2 receptor agonism in beta-arrestin assay | P14416 | DiscoveRx PathHunter D2 beta-arrestin, luminescence, 90 min; 100% = 57 uM dopamine signal | activation, % (test concentration not listed) | actives 0.084% (n = 360,000) | AID 624465; in the data active = activation above about 40%; inconclusive = between about 15% and that limit
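Agonist mode: compounds alone added to overnight-plated D2 PathHunter cells for 90 min at 37 C, with 57 uM final dopamine (EC100) defining full response. Beta-arrestin recruitment detected by chemiluminescent reagent, read after 1 h at ambient temperature.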
D2 ag-2: agonists of human D2 dopamine receptor. HEK293 T-REx D2 cells, calcium flux agonist mode. activation, % at 2 µM. actives 0.53% (n = 340,000). AID 485358;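 active = activation over 3 SD above normal in the single-dose calcium agonist read, cut at about 30% in these data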
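In this primary screen, compounds producing a positive calcium signal within 180 s of addition to tetracycline-induced, force-coupled HEK293 Trex D2 cells are flagged; cells are dye-loaded with a no-wash calcium kit beforehand.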
Large screens that a line does not name were inactive.

COc1ccccc1-c1ccc(/C=C2\C=CC(=O)O2)o1	D2 ag-2 66.3
CCOC(=O)C(Cc1cc(C(C)=O)ccc1OCC)C(=O)OCC	none
CCOC(=O)C1=C(COC(=O)C(CC)c2ccccc2)NC(=O)NC1C (stereo not given)	D2 PAM-1 30
COc1cc(C(=O)NCCC2=CCCCC2)ccc1OCc1c(C)noc1C	D2 antag 32
COc1ccc(/C=N/NC(=O)COc2ccccc2-c2ccccc2)cc1	D2 antag 39
CC(=O)c1cccc(OCC(O)CNCC2CCCCC2)c1 (stereo not given)	none
COc1ccc(NC(=O)CSc2nnc(-c3cccnc3)o2)c(OC)c1	none
Cc1ccc(Cn2c(=N)c(C(=O)NCc3ccco3)cc3c(=O)n4ccccc4nc32)cc1	D2 antag 82.9
COc1ccccc1CCNC(=O)C(=O)NCC1OCCCN1S(=O)(=O)c1cc(C)ccc1C (stereo not given)	D2 antag 34
NC(=S)N/N=C/c1cccc(O)c1O	none
CCOc1ccc(S(=O)(=O)N2CCN(C(=O)c3cccn3C)CC2)cc1	D2 PAM-1 31
CCN(CC)C(=O)CN1C(=O)/C(=C/c2ccccc2)SC1=S	none
O=C(CN1CCN(c2ccc(F)cc2)CC1)N1N=CCC1c1ccccc1 (stereo not given)	D2 antag 36
CCOC(=O)/C=C/C(=O)Nc1ccc(S(=O)(=O)N2CCCCCC2)cc1	D2 antag 31
CSc1nnc(C)c(=O)n1COC(=O)c1ccccc1	none
COc1cc(-n2c(=O)c3ccccc3n(Cc3cccc(Cl)c3)c2=O)cc(OC)c1OC	none (no result: D2 antag, D2 PAM-2, D2 ag-1)
O=C(Nc1ccc(F)c(Cl)c1)c1ccc2c(c1)OCO2	none
Cc1ccc(SCCOCCN2CC(C)OC(C)C2)cc1 (stereo not given)	none
Nc1cc(=O)nc(SCC(=O)Nc2ccccc2)n1CCc1ccccc1	none (no result: D2 antag, D2 PAM-2, D2 ag-1)
Cc1ccc(NC(=S)NC2CCN(Cc3ccccc3)CC2)cc1	D2 antag 84
CCc1nnc(NC(=O)CSc2nnc(CNc3ccc(Cl)cc3)o2)s1	D2 antag 50
CCOC(=O)C1(Cc2ccccc2)CCN(Cc2nccn2CC)CC1	D2 antag 65
CN(C)CCCNS(=O)(=O)c1cc(Cl)ccc1Cl	D2 antag 38.2
CCCCNC(=S)N(C)/N=C/c1c(F)cccc1F	none
COc1ccc(NC(=O)CSc2ncc(-c3ccc(Cl)cc3)[nH]2)cc1OC	none (no result: D2 antag, D2 PAM-2, D2 ag-1)
COc1ccccc1N(C)S(=O)(=O)c1ccc(C(=O)NCC(C)C)cc1	none
O=C1CC(c2ccc(S(=O)(=O)NCc3ccccc3)cc2)CN1 (stereo not given)	none
O=C(O)c1ccc(NS(=O)(=O)c2ccc3c(c2)C(=O)c2ccccc2C3=O)cc1	none
CCOC(=O)c1c(NC(=O)C[n+]2ccccc2)sc2c1CCCC2	D2 antag 46
COc1ccccc1CNc1nc(Oc2cccc(F)c2)c2sccc2n1	none (no result: D2 PAM-1, D2 antag, D2 ag-2)
O=C(CCN1CCN(CCO)CC1)Nc1ccccc1	none
CCCCCOc1ccc(Br)cc1/C(C)=N/NC1=NCCN1	none
Cc1cn2c(=O)cc(COC(=O)c3cccc(NC(=O)COc4ccccc4)c3)nc2s1	none (no result: D2 antag, D2 PAM-2, D2 ag-1)
CSc1ccc(CN(C)C(=O)c2cccc(S(=O)(=O)N3CCN(Cc4ccccc4)CC3)c2)cc1	none
CC1Cc2nc(SCC(=O)OCc3ccccc3)n(C)c(=O)c2S1 (stereo not given)	D2 PAM-1 35
CCN(C(=O)COC(=O)/C=C/c1c(C)nn(-c2ccccc2)c1C)c1c(N)n(Cc2ccccc2)c(=O)[nH]c1=O	none (no result: D2 PAM-1, D2 antag, D2 ag-2)
CC1CCCCC1NC(=O)Cn1cccc1C(=O)c1ccccc1 (stereo not given)	D2 PAM-1 35
Nc1nonc1/C(=N/O)N1CCN(CCO)CC1	D2 antag 51
Cc1ccccc1Nc1nc(-c2sc(NC(=O)c3cccc(Cl)c3)nc2C)cs1	D2 PAM-1 31 (no result: D2 PAM-2, D2 ag-1)
